High-throughput results: PubChem, National Center for Advancing Translational Sciences (NCATS)
Cycloheximide cs – counter-screen for Shiga toxin inhibitors: cycloheximide protein synthesis inhibition; hit rate 12% among 300,000; cell reporter, cycloheximide protein synthesis inhibition counterscreen; AID 2314; max response, %; in the data active = max response mostly above about 13%, no sharp cut-off; inactive = mostly below about 14%; note: read at 38.3 µM for the half of the compounds with a filed dose; 0% is about no effect
Pf growth 48h – inhibits P. falciparum growth in the first generation, 48 h | P. falciparum luciferase growth in erythrocytes, 48 h | Potency, µM (top dose mostly 28.7 µM), inactives show at the top dose activity change, negative = inhibition, actives largely listed as inhibitors | hit rate 5.9% among 310,000 | AID 504832; note: potency is the fitted concentration of half-maximal effect; % is set by controls: 0 for no effect and ±100 for the full control effect
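Firefly luciferase activity from engineered P. falciparum reports growth; inhibitors lower the luminescent signal. Cultures contained 2% hematocrit erythrocytes at 0.1% final parasitemia.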
NS1 inh – influenza NS1 inhibition; Potency, µM (series often up to 46.1 µM), inactives show at the highest dose activity, positive = more growth; hit rate 0.4% among 270,000; calls by dose curve; note: potency is the fitted concentration of half-maximal effect; actives are rising curves; nearly all actives have a fitted effect of over 50% in size
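Growth recovery, yeast-based: influenza A NS1 expressed in S. cerevisiae causes slow growth, and suppressors are detected by OD600. The parent strain without NS1 is used as positive control.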
Pf growth 96h – P. falciparum growth inhibition at 96 hours; AID 504834; hit rate 6.9% among 320,000; Potency, µM (titrated, usually from 28.7 µM), without a hit: top-dose activity change, negative = inhibition, actives largely listed as inhibitors; P. falciparum luciferase reporter growth, 96 h; note: potency is the fitted concentration of half-maximal effect; % is set by controls: 0 for no effect and ±100 for the full control effect
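Erythrocytes infected with luciferase-expressing P. falciparum were dispensed at 2% hematocrit and 0.05% parasitemia (final), then incubated with compounds 96 hours at 37 C in 5% CO2. Luminescence after detection reagent addition reported growth.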
Shiga inhibitor – blocks Shiga toxin action in Vero cells. Vero cells, Shiga toxin protein synthesis inhibition reporter. inhibition, % at 38.7 µM. hit rate 9.2% among 290,000. AID 2315; in the data active = inhibition mostly above about 28%, no sharp cut-off; inactive = mostly below about 43%; note: 0% is about no effect
SARS PLpro yeast – inhibitors of SARS-CoV papain-like protease in yeast; S. cerevisiae expressing SARS-CoV PLpro, growth rescue; Potency, µM (titrated, usually from 32.9 µM), without a hit: at the top dose activity, positive = growth rescue, usual class: activators; hit rate 0.19% among 330,000; AID 485353; calls by dose curve; note: potency is the fitted concentration of half-maximal effect; 0% is about no effect; nearly all actives have a fitted effect of over 55% in size
Numbers without * were called inactive; ? = inconclusive; / = not tested or not shown; [ ] = dose if it differs, or a comment. Only some compounds are listed: those with a hit (about 21% of all), similar ones and a draw of the others. Unless noted, calls come from the whole dose curve; as a rule, active = well fitted inhibition curve with a large enough effect; inconclusive = small, poorly fitted or top-dose-only effect, or another doubt; inactive = no such curve, though single readings can be large or run the other way.

SMILES	Cycloheximide cs	Pf growth 48h	NS1 inh	Pf growth 96h	Shiga inhibitor	SARS PLpro yeast
CC(=O)Oc1ccc(N2C(=O)C3C4C=CC(CO)(O4)C3C2=O)cc1 (centres undefined)	16	/	-202%	17%	14	-31%
O=C(O)c1cccc(Cn2c(Cl)c(/C=N/NC(=O)c3cccc(O)c3)sc2=O)c1	24*	6%	7%	?	75*	0%
CCC(C)NC(=O)c1ccccc1NC(=O)CN1C(=O)c2ccccc2S1(=O)=O (centres undefined)	3	15%	-5%	-2%	-2	0%
COc1ccc(C2c3[nH]c4ccccc4c3C[C@H]3C(=O)N(c4ccccc4C(=O)N4CCC[C@@H]4C(=O)O)C(=O)N23)cc1 (some centres undefined)	/	12µM*	/	?	/	1%
CCOC(=O)c1c(C)[nH]c(C(=O)Nc2cc(OCC)c(N3CCOCC3)cc2OCC)c1C	/	2.9µM*	/	15µM*	/	-4%
O=C(Nc1ccc(-c2nc3ncccc3o2)cc1)c1ccc(Br)o1	9	?	-3%	/	-28	-20%
O=C1N/C(=N/O)S/C1=C/c1cccc([N+](=O)[O-])c1	9	13%	/	?	36	-3%
COc1ccc(C2c3c(ncn(Cc4ccco4)c3=N)Oc3ccc4ccccc4c32)cc1 (centres undefined)	-1	?	?	?	38	-3%
Clc1cccc(/C=N/Nc2ncnc3ccccc23)c1	35*	-75%	-111%	?	62*	-11%
Cc1ccc(S(=O)(=O)N2CCOCC2)cc1NC(=O)COC(=O)COc1cccc2c1OC(C)(C)C2	/	1%	/	2%	/	0%
COc1cc(CNc2nc3ccccc3[nH]2)cc(OC)c1OC	-2	9%	-3%	-16%	13	4%
O=C(COc1ccccc1Cl)Nc1ccc(N2CCCC2)cc1	25*	3%	-5%	2%	53*	-1%
O=C(NCc1ccc(Cl)cc1)C(=O)c1cn(CC(=O)N2CCOCC2)c2ccccc12	-3	19%	5%	13µM*	15	-2%
Cn1c(SCC(=O)c2ccccc2)nnc1-c1cnccn1	27*	106%	-15%	8.3µM*	59	-7%
O=C(Nc1ccc(F)cc1)c1ccc2nsnc2c1	46*	130%	-33%	98%	64*	-2%
CC1CCN(S(=O)(=O)c2cccc(C(=O)N3CCN(c4ccc(F)cc4)CC3)c2)CC1	2	?	-12%	?	38	1%
COC(=O)[C@@]1(Cc2ccc(F)cc2)[C@H]2c3cc(C(=O)N4CCCC4)n(CCCNc4ncc(C(F)(F)F)cc4Cl)c3C[C@H]2CN1C(=O)c1ccccc1	-3	2.1µM*	?	?	8	-1%
CC1CCC(NC(=O)c2ccc3snnc3c2)CC1 (centres undefined)	41*	44%	-3%	?	50*	-6%
NC(=O)c1nnn(Cc2cc(Cl)c(C(=O)c3ccc(Cl)cc3)c(Cl)c2)c1N	/	/	-5%	/	/	/
O=C(Oc1cccc2cccnc12)c1ccco1	-4	?	-5%	1.3µM*	14	-57%
O=C(CN1C(=O)S/C(=C/c2cc(Br)cs2)C1=O)N1CCOCC1	0	14%	-5%	5%	-4	-3%
Cn1cc(Cl)c(C(=O)Nc2nccs2)n1	40*	95%	0%	?	71*	-1%
O=C(CSCc1cnn(-c2ccccc2)c1-n1cccc1)N1CCN(Cc2ccccc2)CC1	-3	/	-42%	?	-18	-8%
Cc1ccc2cc(CCNS(=O)(=O)c3ccc(Br)cc3)c(=O)[nH]c2c1C	-6	-2%	7%	11%	-6	-4%
CCCCCC1=NN2C(=O)CC(=O)N=C2S1	0	-3%	0%	11%	-3	6%
SMILES	Cycloheximide cs	Pf growth 48h	NS1 inh	Pf growth 96h	Shiga inhibitor	SARS PLpro yeast
C=CCn1c(=O)c(C(=O)NCCc2ccc(Cl)cc2)c(O)c2cc(OC)c(OC)cc21	-2	1%	-1%	5%	-15	1%
CCOc1ccc(/C=C/C(=O)NC2CCCCC2)cc1	18*	21%	-13%	?	/	-1%
O=C(Cn1cnc2c(nnn2-c2ccc(F)cc2)c1=O)N1CCCC1	0	4%	-4%	8%	-2	-7%
COc1ccc(Nc2ncc(C#N)c(N)n2)c(OC)c1	20*	34%	-33%	26%	70*	-2%
CC1(C)Cc2c(cnn2-c2ccc(F)cc2)C(NC(=O)CCCN2CCCCC2=O)C1 (centres undefined)	1	-25%	7%	13µM*	27	-2%
Cn1c(SCc2ccc(F)cc2)nnc1-c1cnccn1	20*	24%	-2%	20%	61*	1%
Nc1nc(-c2ccc([N+](=O)[O-])cc2)cs1	10	41%	14%	42%	29	-7%
CCCOc1ccc(N/C=C/C(=O)c2ccc(OC)c(OC)c2)cc1	-1	?	9%	21%	11	-1%
COc1ccc(C(=O)N/C(=C\c2cn(C)c3ccccc23)C(=O)NCCCN2CCOCC2)cc1	-3	?	4%	?	8	/
Clc1ccc(CNc2nc(CN3CCOCC3)nc3scc(-c4ccccc4)c23)cc1	1	?	-33%	3.7µM*	-2	5%
Cn1c(SCC(=O)c2ccccc2)nnc1C1CC1	9	39%	-8%	32%	-4	-8%
Cc1ccc(C)c(NC(=O)c2cc(=O)c3ccccc3o2)c1	33*	117%	-34%	13µM*	17	-37%
CC(C)c1ccc(/C=N/n2c(COc3ccccc3)n[nH]c2=S)cc1	3	-16%	2%	9%	-13	-1%
O=C(N/N=C/C=C/c1ccccc1)NC1CCCCC1	16*	-7%	-50%	2%	43	-2%
CCc1ccc(NC(=S)NCc2cccnc2)cc1	10	3%	-4%	8%	5	0%
S=c1[nH]c2ncccc2o1	2	-7%	-1%	2.1µM*	14	-4%
Cc1ccc(-n2nc3c(c2NC(=O)C2CC2)CS(=O)(=O)C3)cc1	-3	8%	2%	-9%	-7	8%
COc1cc(NC(=O)c2cccc(Cl)c2)ccc1NC(=O)c1cccs1	16*	15%	3%	30%	98	-1%
CCOC(=O)c1c(C)n(COCCO)c2ccc(O)cc12	9	-5%	4%	/	6	-6%
CN(Cc1nc(-c2ccc(Cl)cc2)no1)C(=O)c1ccco1	12*	32%	-5%	8%	44	0%
Cc1cc(C)nc(SCC(=O)OCC(=O)Nc2nc3ccccc3s2)n1	22*	15%	-8%	-7%	14*	14%
CCOc1c(Cl)cc(CNCc2ccccn2)cc1OC	14	?	/	44%[5.75 µM]	32	0%
COc1cc(/C=C2/SC(=S)N(CC3CCCO3)C2=O)ccc1O (centres undefined)	21*	2%	-23%	?	41*	-26%
CC(C)(C)C1CCc2onc(C(=O)Nc3cnn(Cc4ccc(F)cc4)c3)c2C1 (centres undefined)	-3	-8%	-7%	2%	-13	2%
CCc1ccc2[nH]c(=O)c(C(c3nnnn3CC3CCCO3)N3CCCc4ccccc43)cc2c1 (centres undefined)	9	12µM*	-29%	?	-10	3%
CCOc1ccc(C(=O)Nc2c(C(=O)N3CCC(N4CCCCC4)CC3)oc3ccccc23)cc1	1	?	0%	?	12	1%
COc1ccc(-c2csc(N(CCc3ccc(OC)c(OC)c3)C(=O)COc3ccccc3)n2)cc1	5	10µM*	?	11%	-4	-2%
COc1ccc(C(=O)Nn2c(SCC(=O)c3ccc(Cl)cc3)nc3ccccc3c2=O)cc1	17*	-60%	4%	?	22	-13%
CC1CN(C(=O)c2ccn(C)n2)CC(C)O1 (centres undefined)	3	23%	18%	37%	1	-4%
